{"source": "PubChem BioAssay AID686979", "about": "(National Center for Advancing Translational Sciences (NCATS), 2013)", "note": "About 50,000 (12%) of roughly 420,000 compounds were called active. Not shown: some 26% with an inconclusive outcome. This excerpt belongs to a sample that is enriched for actives. A number with no mark means an inactive call. Calls come from the whole dose curve; as a rule, active = well fitted inhibition curve with a large enough effect; inconclusive = small, poorly fitted or top-dose-only effect; inactive = flat fitted curve, though single readings scatter. % is set by controls: 0 for no effect and ±100 for the full control effect; potency is the fitted concentration of half-maximal effect.", "data": [{"assay": "qHTS for Inhibitors of human tyrosyl-DNA phosphodiesterase 1 (TDP1): qHTS in cells in presence of CPT; note: nearly all actives have a fitted effect of over 55% in size", "conditions": "chicken DT40 Tdp1-/-;hTDP1 cells + 20 nM CPT, ATP luminescence, 48 h; series mostly up to 46.2 µM; activity change, negative = growth inhibition: at the top concentration", "in_short": "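Cell growth measured by CellTiter-Glo luminescence after a minimum 48 h, 37 C compound exposure with 20 nM CPT in Tdp1-knockout DT40 cells stably expressing hTDP1, seeded 400/well; qHTS titration format.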", "units": {"activity change, negative = growth inhibition": "%"}, "values": [{"smiles": "COCCN1C(=O)C(=O)/C(=C(/O)c2ccc(S(=O)(=O)N3CCOCC3)cc2)C1c1ccc(O)c(OC)c1", "note": "(stereo not given)", "activity change, negative = growth inhibition": 2.61}, {"smiles": "CN1CCN(c2ccc(NC(=O)c3cc(Cl)c4c(c3)OCCO4)cc2)CC1", "activity change, negative = growth inhibition": -20.6}, {"smiles": "CCN(CC)c1ccc(NC(=O)c2ccc(=O)[nH]c2)cc1S(=O)(=O)Nc1ccc(OC)cc1", "Potency": "29.1 µM (active)"}, {"smiles": "O=C(Nc1ccc2c(c1)OCO2)c1cc(-c2cccc(Cl)c2)on1", "activity change, negative = growth inhibition": -12.5}, {"smiles": "CCn1ccnc1CN1CCCC(C(=O)c2ccc3c4c(cccc24)CC3)C1", "note": "(stereo not given)", "Potency": "7.31 µM (active)"}, {"smiles": "Cc1ccc(Cn2c(SCC(=O)N/N=C/c3ccccc3OCC(=O)O)nc3ccccc32)cc1", "activity change, negative = growth inhibition": -7.54}, {"smiles": "COc1ccc(/C=N/Nc2nc3ccccc3o2)cc1OC", "activity change, negative = growth inhibition": 2.57}, {"smiles": "COCCN(C(=O)CCC(=O)Nc1nccs1)C(C(=O)NC(C)(C)C)c1ccc(Cl)cc1", "note": "(stereo not given)", "activity change, negative = growth inhibition": -4.68}, {"smiles": "Cc1ccccc1S(=O)(=O)NC(=O)C1(C)CCN1C(=O)Cc1ccc(Cl)cc1Cl", "note": "(stereo not given)", "activity change, negative = growth inhibition": -20.6}, {"smiles": "Cc1cc(C)n2nc(SCC(N)=O)nc2n1", "activity change, negative = growth inhibition": 1.04}, {"smiles": "CC(C)NC(=O)COCc1cc(-c2ccc3c(c2)OCO3)on1", "activity change, negative = growth inhibition": -0.118}, {"smiles": "CCCNC(=O)C1(C)CCN(C(=O)c2ccccc2OC(F)(F)F)C1", "note": "(stereo not given)", "activity change, negative = growth inhibition": -16.5}, {"smiles": "COc1cc(/C=C(\\C#N)c2nc3ccccc3[nH]2)ccc1O", "Potency": "25.9 µM (active)"}, {"smiles": "Cn1c(N)c(C(=O)COC(=O)C23CC4CC(CC(C4)C2)C3)c(=O)n(C)c1=O", "activity change, negative = growth inhibition": -23.7}, {"smiles": "CC(C)(O)C1=C[N+](=O)CC=C1", "activity change, negative = growth inhibition": -6.98}, {"smiles": "Cc1cc(CNC(=O)c2cccc([N+](=O)[O-])c2)c2ccccc2n1", "activity change, negative = growth inhibition": -21.3}, {"smiles": "CCc1cc(C(=O)Nc2nnc(C3CC3)s2)sc1C", "activity change, negative = growth inhibition": -2.49}, {"smiles": "C1CC1Cc1noc(CN2CCN(CC3CC3)CC2)n1", "activity change, negative = growth inhibition": -3.85}, {"smiles": "Cc1ccccc1NCC(=O)N/N=C\\c1ccc([N+](=O)[O-])s1", "Potency": "8.2 µM (active)"}, {"smiles": "Cc1cccc(-n2c(=O)c3c(c4cc(C)ccc4n3C)n(CC(=O)Nc3ccccc3Cl)c2=O)c1", "activity change, negative = growth inhibition": 0.458}, {"smiles": "Cc1ccc(C(=O)NNC(=O)CSc2nnc3ccccn23)cc1", "activity change, negative = growth inhibition": 1.45}, {"smiles": "COc1ccc(CCNC(=O)c2c3c(nc4ccccc24)C(=O)N(C2CCCCC2)C3)cc1OC", "Potency": "20.6 µM (active)"}, {"smiles": "COc1cc2c(cc1OC)CN(C(=O)c1cc(=O)c3ccccc3o1)CC2", "Potency": "4.11 µM (active)"}, {"smiles": "COc1ccc(OC)c(S(=O)(=O)N2CCCC(C(=O)NCCc3ccccc3)C2)c1", "note": "(stereo not given)", "activity change, negative = growth inhibition": -18.8}, {"smiles": "Cc1cc2c(cc1C)[n+](C)cn2CC(O)COCC1CC=CCC1", "note": "(stereo not given)", "Potency": "8.2 µM (active)"}, {"smiles": "CC(C)Cc1ccc(-c2cc3nc(NCc4cccc(Cl)c4)ccn3n2)cc1", "Potency": "20.6 µM (active)"}, {"smiles": "CC1CC(C)CN(CCCNC(=O)c2csc3c2CCCCC3)C1", "note": "(stereo not given)", "activity change, negative = growth inhibition": -30}, {"smiles": "O=C(OCCOc1ccccc1F)c1cc(S(=O)(=O)N2CCOCC2)ccc1F", "activity change, negative = growth inhibition": 10}, {"smiles": "C=CCN1C=C(C(=O)c2ccccc2)C(=O)CC1", "activity change, negative = growth inhibition": 11.1}, {"smiles": "CSc1ncccc1C(=O)Nc1cccc(S(=O)(=O)N2CCOCC2)c1", "activity change, negative = growth inhibition": 1.28}, {"smiles": "COc1ccccc1-n1c(SCC(=O)Nc2ccc(Cl)cc2)nc(O)c(Cc2ccccc2)c1=O", "activity change, negative = growth inhibition": -21.9}, {"smiles": "COCCCC1CCN(C(=O)C2CCC(=O)N(C3CCCCCC3)C2)CC1", "note": "(stereo not given)", "activity change, negative = growth inhibition": -49.8}, {"smiles": "CCC(C)(C(=O)Nc1ccccc1C)N(C(=O)CNC(C)=O)c1ccc(C)cc1", "note": "(stereo not given)", "activity change, negative = growth inhibition": 2.25}, {"smiles": "CCOc1ccc(-c2ccc(SCC(=O)N3CCOCC3)nn2)cc1", "activity change, negative = growth inhibition": -7.39}, {"smiles": "COc1ccc(CCN2CC(C(=O)OCC(=O)NCc3ccccc3Cl)CC2=O)cc1OC", "note": "(stereo not given)", "activity change, negative = growth inhibition": -3.56}, {"smiles": "Nc1ccc(C(=O)N2CCN(S(=O)(=O)c3ccc(Cl)cc3)CC2)cc1[N+](=O)[O-]", "activity change, negative = growth inhibition": -66.4}, {"smiles": "CCN(CC)S(=O)(=O)c1cccc(C(=O)Nc2ccccc2)c1", "Potency": "20.6 µM (active)"}, {"smiles": "CSc1ncnc2sc(C)c(C)c12", "activity change, negative = growth inhibition": -14.5}, {"smiles": "COc1cccc(NC(=S)NC(=O)c2c(Cl)c(C)nn2C)c1", "activity change, negative = growth inhibition": 3.79}, {"smiles": "Cc1ccc(C(=O)NNc2ncnc3ccccc23)cc1", "activity change, negative = growth inhibition": -22.4}, {"smiles": "O=C(NC1CCCCC1)C1c2ccccc2C(=O)N1Cc1ccco1", "note": "(stereo not given)", "activity change, negative = growth inhibition": 1.87}, {"smiles": "Cc1ccccc1N1CCN(C(=O)c2cccnc2)CC1", "activity change, negative = growth inhibition": -0.308}, {"smiles": "Cc1ccc(NC(=O)NC(=O)c2ccccc2)cc1F", "activity change, negative = growth inhibition": -13.6}, {"smiles": "Cc1nnc(SC(C(=O)c2ccccc2)c2ccccc2)[nH]c1=O", "note": "(stereo not given)", "activity change, negative = growth inhibition": -0.428}, {"smiles": "COc1ccc(S(=O)(=O)N2CCCCCC2)cc1C(=O)N(C)Cc1cccc(OC)c1OC", "activity change, negative = growth inhibition": -28.8}, {"smiles": "CC(C)(C)OC(=O)NNc1c2ccccc2nc2ccccc12", "Potency": "16.4 µM (active)"}, {"smiles": "CC1CN(/C=C/C(=O)C(F)(F)F)CC(C)O1", "note": "(stereo not given)", "activity change, negative = growth inhibition": -1.96}, {"smiles": "Cc1ccc(NC(=O)COC(=O)C2CC2)cc1S(=O)(=O)N1CCOCC1", "activity change, negative = growth inhibition": -2.36}, {"smiles": "O=c1[nH]oc(O)c1-c1ncc(C(F)(F)F)cc1Cl", "activity change, negative = growth inhibition": 7.03}, {"smiles": "Cc1ccccc1OS(=O)(=O)c1cccc([N+](=O)[O-])c1", "activity change, negative = growth inhibition": -23.5}, {"smiles": "O=C(COC(=O)c1ncc(Cl)c(Cl)c1Cl)NC1CCS(=O)(=O)C1", "note": "(stereo not given)", "activity change, negative = growth inhibition": -5.28}, {"smiles": "CCCOc1ccc(Cc2c(O)nc(SC)[nH]c2=O)cc1C", "activity change, negative = growth inhibition": -3.97}, {"smiles": "COc1ccc(CNC(=O)COc2cccnc2[N+](=O)[O-])cc1", "activity change, negative = growth inhibition": -4.32}, {"smiles": "Cc1ccc(OCC(=O)Nc2ccc(OCc3cc(=O)n4c(C)csc4n3)cc2)cc1C", "activity change, negative = growth inhibition": 2.52}, {"smiles": "COc1ccc(NC(=S)N2CCCC(CO)C2)c(OC)c1", "note": "(stereo not given)", "activity change, negative = growth inhibition": -6.69}, {"smiles": "COc1cccc(OC)c1C(=O)NC(=S)Nc1ccc(N2CCOCC2)c(Cl)c1", "activity change, negative = growth inhibition": -25.4}, {"smiles": "CC(=O)N1c2ccc(S(=O)(=O)N(C)CC(=O)N(C)Cc3ccccc3)cc2CC1C", "note": "(stereo not given)", "activity change, negative = growth inhibition": -18.2}, {"smiles": "Cc1ccc(-c2noc(CNC(=O)c3ccoc3C)n2)cc1", "activity change, negative = growth inhibition": -25.3}, {"smiles": "CCOc1ccc(NC(=O)c2c(NC(=O)Cc3ccccc3)sc3c2CCCCC3)cc1", "Potency": "18.4 µM (active)"}, {"smiles": "CN(C(=O)c1cccc(OC2CCN(S(=O)(=O)N(C)C)CC2)c1)C1CCOC1", "note": "(stereo not given)", "activity change, negative = growth inhibition": 0.425}, {"smiles": "Cc1ccccc1-n1c(SCC(=O)Nc2cccc3ccccc23)nc(O)cc1=O", "activity change, negative = growth inhibition": -1.44}, {"smiles": "C/C(=N\\NS(=O)(=O)c1ccc(Cl)cc1)c1ccc(NC(=O)c2ccco2)cc1", "activity change, negative = growth inhibition": -3.84}, {"smiles": "COc1cccc(S(=O)(=O)NCc2ccc(C(=O)NCc3ccccn3)cc2)c1", "Potency": "0.92 µM (active)"}, {"smiles": "COc1ccc(C(=O)NCC(=O)N/N=C/c2ccc([N+](=O)[O-])o2)cc1OC", "Potency": "2.31 µM (active)"}, {"smiles": "CS(=O)(=O)c1ccc(C(=O)OCC(=O)NNC(=O)COc2ccc(Cl)cc2)cc1", "activity change, negative = growth inhibition": 6.33}]}]}
